# Rab9 promoter act – activates the Rab9 promoter; 320,000 compounds, 2.8% hits; Huh7 Rab9 promoter-luciferase reporter, luminescence, 24 h; Potency, µM (top dose mostly 9.22 µM), inactives show at the highest dose activation, negative = inhibition, usual class: activators; also: % of control where 0% means no effect; nearly all actives have a fitted effect of over 60% in size
#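 Cell-based reporter: Huh7 stable for Rab9 promoter-driven luciferase, plated in reduced-serum medium with 10% FBS at 1500 cells/well, compound-treated 24 h at 37 °C, luminescence read after 10 min reagent.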
# ELG1 genotoxic – genotoxicity induction in ELG1-luciferase HEK293T cells. HEK293T ELG1-luciferase reporter, luminescence, 16 h. Potency, µM (highest dose often 46 µM), inactives show at the top dose activity change, positive = activation, hits mostly activators. 330,000 compounds, 1.3% hits; also: % of control where 0% means no effect; nearly all actives have a fitted effect of over 60% in size
#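 Genotoxicity was scored as increased ELG1-luciferase reporter signal, measured by ONE-Glo luminescence (30 min, room temperature). Compound or vehicle exposure of the HEK293T reporter cells lasted 16 hr at 37°C.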
# ELG1 repair inh – inhibitors of ELG1-dependent DNA repair in HEK293T cells; HEK293T ELG1-luciferase reporter, luminescence, 16 h; DNA damage induced by 5-fluorouridine; Potency, µM (doses to about 46.1 µM), without a hit: at the top dose activity change, negative = inhibition, usual class: inhibitors; 330,000 compounds, 2.3% hits; AID 504467; also: % is scaled to controls: 0 for no effect and ±100 for the full control effect; nearly all actives have a fitted effect of over 55% in size
#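 Luminescence from the luciferase reporter, measured 30 min after ONE-Glo reagent at room temperature, was the read-out. Beforehand, 2,000 cells per well were exposed for 16 hr at 37 °C to 5-fluorouridine together with compound or vehicle.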
# FLuc counter – firefly luciferase modulation, counter-screen for miR-21 project. P08659. purified FLuc, Km substrates, luminescence inhibition. Potency, µM (doses to about 57.5 µM), without a hit: at the top dose activity change, negative = inhibition, actives largely listed as inhibitors. 360,000 compounds, 6.9% hits. AID 588342;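 also: plate controls were vehicle for no effect and reference inhibitor for full effect; nearly all actives have a fitted effect of over 55% in size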
# Target sequence (P08659 whole entry, looked up): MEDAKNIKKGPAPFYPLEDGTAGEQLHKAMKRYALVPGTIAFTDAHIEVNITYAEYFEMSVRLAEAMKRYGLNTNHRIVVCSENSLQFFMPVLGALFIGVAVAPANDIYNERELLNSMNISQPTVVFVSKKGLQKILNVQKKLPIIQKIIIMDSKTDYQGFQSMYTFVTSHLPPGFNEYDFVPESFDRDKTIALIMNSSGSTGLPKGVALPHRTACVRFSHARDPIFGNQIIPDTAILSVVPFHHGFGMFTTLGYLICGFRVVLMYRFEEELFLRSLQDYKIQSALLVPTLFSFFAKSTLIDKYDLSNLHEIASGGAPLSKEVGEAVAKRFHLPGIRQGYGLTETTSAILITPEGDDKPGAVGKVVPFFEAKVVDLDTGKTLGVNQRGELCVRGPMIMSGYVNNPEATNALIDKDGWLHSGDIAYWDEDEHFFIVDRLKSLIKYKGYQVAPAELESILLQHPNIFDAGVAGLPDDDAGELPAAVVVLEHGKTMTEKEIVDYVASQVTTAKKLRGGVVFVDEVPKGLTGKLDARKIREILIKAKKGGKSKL
#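 Purified P. pyralis luciferase (10nM final) with 10uM D-luciferin and 10uM ATP (Km levels) in 50mM Tris acetate pH 7.5, 10mM Mg acetate, 0.01% Tween-20, 0.05% BSA; qHTS 6-point titration, ~60 µM downward; luminescence read.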
# SMN2 splice enh – SMN2 splice variant enhancement; 210,000 compounds, 2.8% hits; HEK293 SMN2-luciferase splicing reporter, luminescence, 30-36 h; Potency, µM (top dose mostly 46.1 µM), for the others: at the top dose activity change, positive = activation, most hits filed as activators; also: % of control where 0% means no effect; nearly all actives have a fitted effect of over 55% in size
#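 qHTS luciferase splicing reporter: luminescence rises when SMN2 exon 7 is included in transfected HEK293 cells. Compound exposure lasted 30-36 h at 37C, with 4.5 mM final sodium butyrate as control, followed by a ONE-Glo read.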
# NPC1 prom act – activators of NPC1 promoter | Huh7 NPC1 promoter luciferase reporter, 24 h | Potency, µM (titrated, usually from 9.22 µM), inactives show at the top dose activation, usual class: activators | 320,000 compounds, 2.4% hits | AID 485313; also: % of control where 0% means no effect; nearly all actives have a fitted effect of over 60% in size
#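 Compounds in DMSO were transferred onto Huh7 NPC1-luciferase reporter cells pre-incubated 2 h; after 24 h at 37 °C, Amplite reagent was dispensed and luminescence recorded 10 min later.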
# * = called active by the depositor; u = inconclusive; x = no result shown; [ ] = remark or other dose. In the library only some 9.2% were active in any assay of this set; here they are far more common. Calls follow the shape of the dose curve; as a rule, active = well fitted curve in the direction sought with a large enough effect; inconclusive = small, poorly fitted or top-dose-only effect, or another doubt; inactive = no such curve, though single readings can be large; an effect the other way counts as inactive or inconclusive. Potency is read from the fitted curve at half-maximal effect.
SMILES,Rab9 promoter act,ELG1 genotoxic,ELG1 repair inh,FLuc counter,SMN2 splice enh,NPC1 prom act
O=Cc1cn(-c2ccccc2)nc1-c1ccc2c(c1)OCCO2,16.5%,9.5%,u,4.78µM*,12.6µM*,11.1%
COc1ccc(-n2nc(C(=O)N3CCN(c4ccc(F)cc4)CC3)c3ccccc3c2=O)c(OC)c1,0.8%,-7.0%,9.2µM*,6.2%,-5.4%,9.3%
CC(=O)Nc1ccc(C(=O)COC(=O)C2CC2)c(F)c1,24.3%,u,u,5.36µM*,x,u
Cc1ccccc1OCc1n(CC(=O)OC2CC(C)CCC2C(C)C)c2ccccc2[n+]1C (configuration not stated),-2.0%,-19.0%,11.6µM*,0.8%,-15.1%,-2.3%
O=C(CC(=O)c1ccccc1)Nc1ccc(Cl)cc1,u,13.3%,u,15.1µM*,x,u
CCc1cc2c(=O)oc(-c3ccc(F)cc3)nc2s1,11.5%,1.2%,2.4%,4.78µM*,x,2.4%
Cc1ccc(S(=O)(=O)/N=C2/C=C(Sc3ncn[nH]3)C(=O)c3ccccc32)c(C)c1,16.4%,-11.7%,20.6µM*,u,-4.1%[1.84 µM],-2.6%
CC(Sc1nnc(-c2ccccc2Br)o1)C(=O)N1CCOCC1 (configuration not stated),8.9%,7.3%,6.3%,-13.4%,x,3.8%
Cc1cccc(C(=O)NNC(=O)c2ccccc2C)c1,4.7%,6.1%,u,u,11.7%,6.4%
O=C(Nc1cccc(F)c1)NC1CC2CCCC(C1)N2C1CC1 (configuration not stated),2.6%,2.4%,-2.7%,1.5%,15.3%,-0.9%
C[C@@H]1C[C@](C)(C(=O)c2ccco2)C=C1c1ccco1,x,x,x,x,1.6%,x
CC(=O)c1c(C)[nH]c(C(=O)CSc2nnc(-c3ccco3)n2Cc2ccccc2)c1C,-7.7%,-14.3%,u,-6.3%,-18.0%,1.8%
CCN(CC)S(=O)(=O)c1ccc(N2CC(C(=O)N3Cc4ccccc4CC3C(N)=O)CC2=O)cc1 (configuration not stated),x,2.2%,0.0%,x,x,x
CCCn1cc(S(=O)(=O)c2ccc(OC)cc2)c(=O)c2cc(F)c(N3CCCC(C)C3)cc21 (configuration not stated),x,x,x,-0.9%,x,x
Cc1ccc2nc(-c3ccccc3)oc(=O)c2c1,1.9%,4.8%,0.4%,3.79µM*,x,-7.1%
Cc1ccc2nc(-c3ccc(NC(=O)CNC4CC4)cc3)sc2c1,0.282µM*,u,u,2.69µM*,2.24µM*,0.631µM*
COc1cc(OC)c(C(=O)O/N=C(\N)c2cccc(C)c2)cc1OC,0.5%[1.84 µM],6.3%,12.9%,u,x,3.8%
COCCCN(C(=O)c1ccco1)c1nc(-c2cc(OC)ccc2OC)cs1,0.0%,-6.6%,u,5.3%,-16.2%,-0.7%
O=C(CSc1nnc(-c2ccccc2Cl)o1)N1CCCC1,u,u,u,15.1µM*,x,u
O=C(O)c1ccc(-c2ccc(OS(=O)(=O)c3ccccc3F)cc2)cc1,u,u,u,12µM*,x,u
Cc1onc(-c2c(Cl)cccc2Cl)c1NC(=O)NC1CCSC1 (configuration not stated),-1.0%,-0.4%,-16.4%,-0.4%,x,1.3%
CCC(C)NC(=O)c1cc(-c2ccc3c(c2)OCO3)on1 (configuration not stated),0.447µM*,u,u,3.38µM*,x,0.891µM*
O=C(Nc1ccc2c(c1)oc1ccc(S(=O)(=O)N3CCCC3)cc12)C1CC1,-6.2%,-6.8%,16.4µM*,3.2%,3.0%,-4.1%
CCn1nc(C)c(/C=N/NC(=O)c2ccoc2C)c1C,u,u,u,12µM*,u,1.58µM*
O=C(Cc1cccs1)N1CCN(S(=O)(=O)c2ccc(F)c(F)c2)CC1,-6.3%,-1.3%,11.0%,-0.2%,x,-5.3%
O=C(CNC(=O)c1ccccc1F)NCCc1ccc(Cl)cc1Cl,-1.0%,-0.1%,8.9%,0.6%,x,-5.3%
